Source: PubChem BioAssay (National Center for Advancing Translational Sciences (NCATS))
POLI inh: qHTS for Inhibitors of Polymerase Iota; Pol iota fluorescent replication assay, 10 min; DNA polymerase iota (Homo sapiens), Q9UNA4; hit rate 1% among 390,000; Potency, µM (top dose mostly 115 µM), for inactives: at the highest dose activity, negative = inhibition, usual class: inhibitors; note: potency is the fitted concentration of half-maximal effect
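Pol iota at 10 nM preincubated 15 min with compounds at room temperature; reaction started with fluorescent substrate, 50 nM final. Fluorescence read kinetically at 0 and 10 min; buffer-only wells as negative control.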
POLB inh: qHTS Assay for Inhibitors of DNA Polymerase Beta; Pol beta primer extension/strand displacement, fluorescence kinetic; Potency, µM (titrated, usually from 114 µM), inactives show at the highest dose activity change, negative = inhibition, most hits filed as inhibitors; P06746; hit rate 1.3% among 340,000; note: potency is the fitted concentration of half-maximal effect; % is set by controls: 0 for no effect and ±100 for the full control effect
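Homogeneous kinetic assay of primer extension and strand displacement by 10 nM Pol beta, preincubated 15 min at room temperature with compound before 50 nM substrate (final) was added. Read at 0 and 10 min; four-parameter Hill fit.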
POLK inh: qHTS for Inhibitors of Polymerase Kappa | DNA polymerase kappa (Homo sapiens), Q9UBT6 | purified Pol kappa, fluorescent DNA synthesis assay, 10 min | Potency, µM (top dose mostly 107 µM), without a hit: at the top dose activity, negative = inhibition, actives largely listed as inhibitors | hit rate 0.53% among 400,000; note: potency is the fitted concentration of half-maximal effect; % is set by controls: 0 for no effect and ±100 for the full control effect
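First, compounds were pin-transferred onto 10 nM Pol kappa. After 15 min at room temperature, substrate was added to 50 nM final. Fluorescence was then measured kinetically at 0 and 10 min.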
Pol eta inh: qHTS for Inhibitors of Polymerase Eta. recombinant Pol eta, fluorescent DNA replication assay. Potency, µM (doses to about 114 µM), for inactives: top-dose activity change, negative = inhibition, most hits filed as inhibitors. hit rate 1.2% among 390,000; note: potency is the fitted concentration of half-maximal effect; % is set by controls: 0 for no effect and ±100 for the full control effect
Target sequence (Q9Y253 whole entry, looked up): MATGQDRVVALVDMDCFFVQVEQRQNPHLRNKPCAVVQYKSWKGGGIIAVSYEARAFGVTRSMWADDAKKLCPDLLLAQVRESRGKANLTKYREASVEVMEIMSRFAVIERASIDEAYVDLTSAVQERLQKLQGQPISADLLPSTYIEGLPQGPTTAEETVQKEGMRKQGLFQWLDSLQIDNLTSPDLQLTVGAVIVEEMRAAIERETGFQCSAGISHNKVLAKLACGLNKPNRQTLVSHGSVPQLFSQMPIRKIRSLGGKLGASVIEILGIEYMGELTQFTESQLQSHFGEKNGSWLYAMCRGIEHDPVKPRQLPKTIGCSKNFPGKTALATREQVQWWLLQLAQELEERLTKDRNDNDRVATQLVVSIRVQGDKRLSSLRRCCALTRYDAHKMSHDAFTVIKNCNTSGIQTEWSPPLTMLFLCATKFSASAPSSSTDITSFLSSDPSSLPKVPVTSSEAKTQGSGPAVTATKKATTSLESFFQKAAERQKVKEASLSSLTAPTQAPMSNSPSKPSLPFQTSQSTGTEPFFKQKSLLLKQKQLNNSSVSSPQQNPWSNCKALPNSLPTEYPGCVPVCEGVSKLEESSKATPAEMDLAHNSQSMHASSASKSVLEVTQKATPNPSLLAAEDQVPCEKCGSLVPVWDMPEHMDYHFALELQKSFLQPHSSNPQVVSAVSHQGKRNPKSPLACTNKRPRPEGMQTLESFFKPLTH
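Pol eta (10 nM) was preincubated with compounds for 15 min at room temperature, after which fluorescent replication substrate (50 nM final) was added to start the reaction. Fluorescence was read kinetically at 0 and 10 min.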
WRN inhibitor: qHTS for Inhibitors of WRN Helicase; Bifunctional 3'-5' exonuclease/ATP-dependent helicase WRN (Homo sapiens), Q14191; WRN helicase unwinding, fluorescent forked duplex, kinetic; Potency, µM (series often up to 114 µM), without a hit: at the highest dose activity change, negative = inhibition, actives largely listed as inhibitors; hit rate 0.46% among 360,000; note: potency is the fitted concentration of half-maximal effect; % is set by controls: 0 for no effect and ±100 for the full control effect; nearly all actives have a fitted effect of over 55% in size
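Screening of the MLSMR collection measured strand separation of a quenched forked DNA duplex (100 nM) by 20 nM WRN with 2 mM ATP, all final. Compounds were preincubated with enzyme 15 min at room temperature.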
PI5P4Ka inh: qHTS for Inhibitors of phosphatidylinositol 5-phosphate 4-kinase (PI5P4K); hit rate 1.2% among 330,000; max response, %; AID 652105, 2013; Phosphatidylinositol 5-phosphate 4-kinase type-2 alpha (Homo sapiens), P48426; PI5P4Kalpha enzyme, ADP-Glo luminescence, 60 min; hits give low values; active = max response of -50% or lower; inconclusive = between -30% and -50%; inactive = -30% or higher; note: value at the top dose of about 77 µM; % is set by controls: 0 for no effect and ±100 for the full control effect
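Reactions run in 0.038 M HEPES pH 7.4, 0.28 mM EGTA, 0.1% CHAPS and 5% DMSO, with PI5P4Kalpha, substrate, compound and 5 microM ATP final, one hour at room temperature. Readout is ADP-Glo luminescence.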
An asterisk follows results filed as active; ? = inconclusive; . = no result given; [ ] = another dose, or the depositor's remark. Most compounds without a hit are left out; they make up all but 2.8% or so of the library. Unless noted, calls come from the whole dose curve; as a rule, active = well fitted curve in the direction sought with a large enough effect; inconclusive = small, poorly fitted or top-dose-only effect, or another doubt; inactive = no such curve, though single readings can be large; an effect the other way counts as inactive or inconclusive.

SMILES	POLI inh	POLB inh	POLK inh	Pol eta inh	WRN inhibitor	PI5P4Ka inh
CCOC(=O)C1=C(C)N(c2ccc(C)c(C)c2)C(=O)/C1=C\c1ccco1	11.6%	27.5%	-5.3%	-14.3%	-8.9%	.
CN(C)CC(CCC(CN(C)C)C(=O)c1ccccc1)C(=O)c1ccccc1 (stereo not drawn)	22.4µM*	0.3%	-3.3%	-5.4%	?	2.5
CCOC(=O)c1c(C)n(CC(O)CN(C)C)c2cc(Br)c(OC)cc12 (stereo not drawn)	-6.3%	0.5%	-3.4%	-1.8%	14.2%	2.7
CC1=C(C#N)C(=O)NC(=O)/C1=C/c1ccc(-c2ccc(S(N)(=O)=O)cc2)o1	?	?	?	14.1µM*	?	-95.9*
Cc1ccc(NC(=O)COC(=O)c2ccc3c(c2)NC(=O)C2CCCN32)cc1 (stereo not drawn)	7.94µM*	16.0%	-5.8%	3.5%	-8.0%	.
O=C(O)COc1ccccc1C1Nc2ccccc2-c2nnc(SCc3ccc(Cl)cc3)nc2O1 (stereo not drawn)	-7.2%	2.51µM*	-18.7%	-4.9%	.	.
COc1ccc(-c2csc(NC(=S)NC(=O)c3cccs3)n2)cc1Br	98.7%	-0.4%	-6.1%	-8.0%	-35.9%	0.5
COc1ccc(S(=O)(=O)N2CCc3ccccc32)cc1C(=O)Nc1ccc(C(N)=O)cc1	89.1µM*	.	-10.0%	-12.2%	5.6%	-4.1
O=C(N[C@H](C(=O)O)c1ccccc1)C1CCC(Cn2nnc3ccccc3c2=O)CC1 (stereo partly drawn)	.	-10.8%	.	.	.	.
CSC1=NC(=O)/C(=C\c2cccc3ccccc23)S1	25.1%	50.1µM*	-4.8%	-16.5%	?	-22.3
Cc1ccccc1-n1c(SC/C(O)=C(\C#N)c2nc3ccccc3[nH]2)nnc1-c1ccncc1	?	?	-30.7%	?	-16.2%	?
CCOC(=O)Nc1cc2c(c(N)n1)N=C(c1ccccc1)CN2	?	.	-23.6%	?	56.2µM*	-67.8*
C/C=C/c1ccc(OCCCNC2CCCC2)c(OC)c1	?	-4.3%	2.5%	-9.7%	-6.7%	-0.8
Nc1ccc2c(c1)C(=O)c1ccccc1C2=O	54.3%	.	-7.2%	-0.8%	-14.7%	-13.3
O=c1cc(C(O)C[N+](=O)[O-])occ1OCc1ccccc1 (stereo not drawn)	25.1µM*	.	?	-20.0%	-5.6%[11.6 µM]	0.0
C=CC(=O)Nc1cccc(Oc2ccnc3[nH]ccc23)c1	?	.	-13.8%	?	?	-71.6*
Cc1nc2c(nc1C)C(=O)c1ccccc1C2=O	12.7%	.	-15.1%	?	-9.3%	-0.3
C=CCN1C(=O)/C(=c2\sc3nc(=O)c(Cc4ccc(OC)c(OC)c4)nn3c2=O)c2ccccc21	?	1.6%	-8.1%	-25.0%	0.2%	-28.3
CCN(CC)c1ccc2cc(-c3nnc(-c4ccncc4)o3)c(=O)oc2c1	-13.0%[58.9 µM]	-13.6%	-0.5%	-2.8%	-3.3%	.
CCOc1ccc(/C=C2/SC(=O)NC2=S)cc1	89.1µM*	?	?	-20.9%	?	-3.2
CCOC(=O)c1c(C)[nH]c(=S)c(C#N)c1-c1ccc(OC)cc1	?	20.3%	-8.0%	-19.3%	0.9%	.
O=C1[C@H]2CCC=C[C@H]2[C@H](c2cccc(Br)c2)N1Cc1ccccc1	-22.6%	.	-1.9%	-4.0%	-7.1%	-53.3*
N#Cc1c(-c2cccs2)nc(SCc2ccc(Cl)cc2)[nH]c1=O	?	56.2µM*	-4.5%	89.1µM*	?	0.6
